Data reported in publication PMC12529666, “Dysregulation of AGO2-miRNA dynamics underlies the AGO2-associated Lessel–Kreienkamp syndrome”.

B1: ACACTTCA (ssRNA)
RNA 1: GAGUUCUACAGUCCGACGAUCCCAACACACUUCACACCUGGAAUUCUCGGGUGCCAA
RNA 2: UGGAGUGUGACAAUGGUGUUUG
DNA 1: GATCGTCGGACTGTAGAACTC
DNA 2: TTGGCACCCGAGAATTCCA
modifications: constant regions annealed to DNA blockers; guide miR-122 5' phosphate
B2: ACATTTCA (ssRNA)
RNA 1: GAGUUCUACAGUCCGACGAUCCCAACACAUUUCACACCUGGAAUUCUCGGGUGCCAA
RNA 2: UGGAGUGUGACAAUGGUGUUUG
DNA 1: GATCGTCGGACTGTAGAACTC
DNA 2: TTGGCACCCGAGAATTCCA
modifications: constant regions annealed to DNA blockers; guide miR-122 5' phosphate
B3: ACATCCCA (ssRNA)
RNA 1: GAGUUCUACAGUCCGACGAUCCCAACACAUCCCACACCUGGAAUUCUCGGGUGCCAA
RNA 2: UGGAGUGUGACAAUGGUGUUUG
DNA 1: GATCGTCGGACTGTAGAACTC
DNA 2: TTGGCACCCGAGAATTCCA
modifications: constant regions annealed to DNA blockers; guide miR-122 5' phosphate
B4: ATGCTCCG (ssRNA)
RNA 1: GAGUUCUACAGUCCGACGAUCCCAACAUGCUCCGCACCUGGAAUUCUCGGGUGCCAA
RNA 2: UGGAGUGUGACAAUGGUGUUUG
DNA 1: GATCGTCGGACTGTAGAACTC
DNA 2: TTGGCACCCGAGAATTCCA
modifications: constant regions annealed to DNA blockers; guide miR-122 5' phosphate
B5: ATACCTCA (ssRNA)
RNA 1: GAGUUCUACAGUCCGACGAUCCCAACAUACCUCACACCUGGAAUUCUCGGGUGCCAA
RNA 2: UGGAGUGUGACAAUGGUGUUUG
DNA 1: GATCGTCGGACTGTAGAACTC
DNA 2: TTGGCACCCGAGAATTCCA
modifications: constant regions annealed to DNA blockers; guide miR-122 5' phosphate
B6: ACGCCTCA (ssRNA)
RNA 1: GAGUUCUACAGUCCGACGAUCCCAACACGCCUCACACCUGGAAUUCUCGGGUGCCAA
RNA 2: UGGAGUGUGACAAUGGUGUUUG
DNA 1: GATCGTCGGACTGTAGAACTC
DNA 2: TTGGCACCCGAGAATTCCA
modifications: constant regions annealed to DNA blockers; guide miR-122 5' phosphate
B7: ACGTCTCA (ssRNA)
RNA 1: GAGUUCUACAGUCCGACGAUCCCAACACGUCUCACACCUGGAAUUCUCGGGUGCCAA
RNA 2: UGGAGUGUGACAAUGGUGUUUG
DNA 1: GATCGTCGGACTGTAGAACTC
DNA 2: TTGGCACCCGAGAATTCCA
modifications: constant regions annealed to DNA blockers; guide miR-122 5' phosphate
B8: ATATCTCA (ssRNA)
RNA 1: GAGUUCUACAGUCCGACGAUCCCAACAUAUCUCACACCUGGAAUUCUCGGGUGCCAA
RNA 2: UGGAGUGUGACAAUGGUGUUUG
DNA 1: GATCGTCGGACTGTAGAACTC
DNA 2: TTGGCACCCGAGAATTCCA
modifications: constant regions annealed to DNA blockers; guide miR-122 5' phosphate
B9: GCACCTCA (ssRNA)
RNA 1: GAGUUCUACAGUCCGACGAUCCCAACGCACCUCACACCUGGAAUUCUCGGGUGCCAA
RNA 2: UGGAGUGUGACAAUGGUGUUUG
DNA 1: GATCGTCGGACTGTAGAACTC
DNA 2: TTGGCACCCGAGAATTCCA
modifications: constant regions annealed to DNA blockers; guide miR-122 5' phosphate
B10: GCATTTCA (ssRNA)
RNA 1: GAGUUCUACAGUCCGACGAUCCCAACGCAUUUCACACCUGGAAUUCUCGGGUGCCAA
RNA 2: UGGAGUGUGACAAUGGUGUUUG
DNA 1: GATCGTCGGACTGTAGAACTC
DNA 2: TTGGCACCCGAGAATTCCA
modifications: constant regions annealed to DNA blockers; guide miR-122 5' phosphate

The binders below were run against AGO2 WT (phosphosite mutant background) (Homo sapiens, UniProt Q9UKV8 1-859, S387D;S824A;S828D;S831D;S834A) (assay: RNA Bind-n-Seq (nitrocellulose filter binding and sequencing); miR-122 guide loaded in AGO2; 60 min incubation; 30 mM Tris pH 8.0, 100 mM potassium acetate, 2 mM magnesium acetate, 0.5 mM TCEP, 0.005% NP-40, 0.01 mg/ml yeast tRNA; 3 nM AGO2-miR-122, 100 nM RNA library; 60; high values mean tight binding). Settings: protein: recombinant; tags: His6 (N-terminal, pFastBac HTA).
Chain of AGO2 WT (phosphosite mutant background) (Q9UKV8 whole entry S387D/S824A/S828D/S831D/S834A): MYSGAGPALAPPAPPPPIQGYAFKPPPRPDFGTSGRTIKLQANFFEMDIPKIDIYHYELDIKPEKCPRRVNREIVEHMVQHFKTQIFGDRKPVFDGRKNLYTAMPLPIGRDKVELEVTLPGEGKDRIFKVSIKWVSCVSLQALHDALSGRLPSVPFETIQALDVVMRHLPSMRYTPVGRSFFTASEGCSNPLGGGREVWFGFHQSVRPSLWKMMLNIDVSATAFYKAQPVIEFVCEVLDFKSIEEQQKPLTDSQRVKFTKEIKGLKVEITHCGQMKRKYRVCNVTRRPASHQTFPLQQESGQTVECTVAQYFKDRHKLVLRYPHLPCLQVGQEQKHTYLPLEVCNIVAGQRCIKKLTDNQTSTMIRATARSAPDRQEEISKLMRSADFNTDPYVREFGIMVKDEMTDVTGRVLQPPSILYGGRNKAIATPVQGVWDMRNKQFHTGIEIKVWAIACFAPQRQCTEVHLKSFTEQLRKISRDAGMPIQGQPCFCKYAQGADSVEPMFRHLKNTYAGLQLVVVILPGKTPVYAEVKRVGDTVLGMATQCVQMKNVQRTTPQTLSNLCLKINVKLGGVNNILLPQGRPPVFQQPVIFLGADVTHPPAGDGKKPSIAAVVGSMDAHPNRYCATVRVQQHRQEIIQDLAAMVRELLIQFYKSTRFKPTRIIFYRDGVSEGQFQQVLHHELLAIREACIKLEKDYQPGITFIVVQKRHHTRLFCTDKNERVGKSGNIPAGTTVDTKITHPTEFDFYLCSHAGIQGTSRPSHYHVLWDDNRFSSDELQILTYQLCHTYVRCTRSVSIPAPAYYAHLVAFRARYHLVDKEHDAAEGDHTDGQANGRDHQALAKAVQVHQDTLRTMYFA
Procedure, shortened: (§1)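 Fold enrichment is each target's read fraction divided by its read fraction in the input library. Sf9 insect cells expressed His-tagged AGO2 from baculovirus; the protein was loaded with a synthetic guide RNA and purified by Ni-NTA and a biotinylated capture oligo. The bound RNA was extracted, reverse-transcribed, barcode-amplified and sequenced on Illumina.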
For B1, the binding signal was 0.24 fold enrichment over input. For B2, the binding signal was 0.235 fold enrichment over input. In the case of B3, the binding signal is reported as 0.154 fold enrichment over input. With B4 the binding signal was 0.186 fold enrichment over input. With B5 the binding signal was 0.138 fold enrichment over input. With B6 the binding signal was 0.15 fold enrichment over input. In the case of B7, the binding signal is reported as 0.177 fold enrichment over input. In the case of B8, the binding signal is reported as 0.165 fold enrichment over input. B9 was tested, and the binding signal was 0.17 fold enrichment over input. With B10 the binding signal was 0.165 fold enrichment over input.

Each binder was assayed against AGO2 L192P (Homo sapiens, UniProt Q9UKV8 1-859, L192P;S387D;S824A;S828D;S831D;S834A) in the same assay as above. Settings: protein: recombinant; tags: His6 (N-terminal, pFastBac HTA).
Chain of AGO2 L192P (Q9UKV8 whole entry L192P/S387D/S824A/S828D/S831D/S834A): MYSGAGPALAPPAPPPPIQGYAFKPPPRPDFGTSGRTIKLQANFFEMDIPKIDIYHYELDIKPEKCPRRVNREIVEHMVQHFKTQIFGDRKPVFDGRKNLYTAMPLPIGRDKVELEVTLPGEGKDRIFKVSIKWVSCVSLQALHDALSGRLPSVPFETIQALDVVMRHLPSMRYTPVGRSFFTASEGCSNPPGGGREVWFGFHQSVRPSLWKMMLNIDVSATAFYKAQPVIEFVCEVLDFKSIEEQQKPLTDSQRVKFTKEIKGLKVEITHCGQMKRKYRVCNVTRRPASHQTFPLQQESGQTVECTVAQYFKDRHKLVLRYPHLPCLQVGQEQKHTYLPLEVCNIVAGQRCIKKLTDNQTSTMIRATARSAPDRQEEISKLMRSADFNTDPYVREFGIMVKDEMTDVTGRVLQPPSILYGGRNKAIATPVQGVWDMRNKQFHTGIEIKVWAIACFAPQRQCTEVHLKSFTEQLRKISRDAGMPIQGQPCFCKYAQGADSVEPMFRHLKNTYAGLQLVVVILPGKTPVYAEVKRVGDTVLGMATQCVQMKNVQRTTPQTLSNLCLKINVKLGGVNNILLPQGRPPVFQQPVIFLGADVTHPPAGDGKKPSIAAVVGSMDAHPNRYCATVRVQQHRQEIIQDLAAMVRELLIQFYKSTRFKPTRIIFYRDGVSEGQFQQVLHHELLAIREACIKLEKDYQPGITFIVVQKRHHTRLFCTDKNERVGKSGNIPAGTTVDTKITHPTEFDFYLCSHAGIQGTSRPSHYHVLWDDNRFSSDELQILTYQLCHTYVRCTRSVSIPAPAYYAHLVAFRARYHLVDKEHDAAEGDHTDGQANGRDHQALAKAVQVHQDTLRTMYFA
Procedure, shortened: as §1
For B1, the binding signal was 0.941 fold enrichment over input. With B2 the binding signal was 1.13 fold enrichment over input. In the case of B3, the binding signal is reported as 0.641 fold enrichment over input. In the case of B4, the binding signal is reported as 1.56 fold enrichment over input. For B5, the binding signal was 0.642 fold enrichment over input. B6 was tested, and the binding signal was 0.597 fold enrichment over input. In the case of B7, the binding signal is reported as 0.659 fold enrichment over input. For B8, the binding signal was 0.635 fold enrichment over input. With B9 the binding signal was 0.761 fold enrichment over input. For B10, the binding signal was 0.769 fold enrichment over input.

What follows are binders tested against AGO2 A367P (Homo sapiens, UniProt Q9UKV8 1-859, A367P;S387D;S824A;S828D;S831D;S834A) in the same assay as above. Settings: protein: recombinant; tags: His6 (N-terminal, pFastBac HTA).
Chain of AGO2 A367P (Q9UKV8 whole entry A367P/S387D/S824A/S828D/S831D/S834A): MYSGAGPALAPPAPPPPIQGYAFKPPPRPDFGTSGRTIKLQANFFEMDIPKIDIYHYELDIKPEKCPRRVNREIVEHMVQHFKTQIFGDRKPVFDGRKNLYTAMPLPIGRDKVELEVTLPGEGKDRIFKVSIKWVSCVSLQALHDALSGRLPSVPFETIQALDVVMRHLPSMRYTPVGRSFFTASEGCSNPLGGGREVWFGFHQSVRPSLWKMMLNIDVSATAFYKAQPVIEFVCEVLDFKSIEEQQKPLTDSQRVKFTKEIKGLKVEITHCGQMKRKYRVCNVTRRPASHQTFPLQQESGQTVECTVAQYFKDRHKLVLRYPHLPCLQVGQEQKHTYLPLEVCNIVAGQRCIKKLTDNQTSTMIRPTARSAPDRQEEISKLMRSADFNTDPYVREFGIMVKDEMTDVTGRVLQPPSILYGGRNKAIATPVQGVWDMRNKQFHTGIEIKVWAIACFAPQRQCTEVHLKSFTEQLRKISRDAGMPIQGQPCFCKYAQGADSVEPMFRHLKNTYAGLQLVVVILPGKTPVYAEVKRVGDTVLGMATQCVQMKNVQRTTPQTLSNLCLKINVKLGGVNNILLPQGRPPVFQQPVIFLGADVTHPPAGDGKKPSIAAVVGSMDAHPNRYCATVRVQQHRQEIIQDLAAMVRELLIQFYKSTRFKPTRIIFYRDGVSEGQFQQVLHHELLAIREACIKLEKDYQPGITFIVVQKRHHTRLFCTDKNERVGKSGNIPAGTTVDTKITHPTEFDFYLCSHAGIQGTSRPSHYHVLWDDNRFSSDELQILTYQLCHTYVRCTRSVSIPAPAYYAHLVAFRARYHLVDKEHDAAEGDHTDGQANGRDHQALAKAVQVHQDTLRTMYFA
Procedure, shortened: as §1
For B1, the binding signal was 0.66 fold enrichment over input. In the case of B2, the binding signal is reported as 0.727 fold enrichment over input. In the case of B3, the binding signal is reported as 0.325 fold enrichment over input. With B4 the binding signal was 1.45 fold enrichment over input. For B5, the binding signal was 0.406 fold enrichment over input. For B6, the binding signal was 0.316 fold enrichment over input. In the case of B7, the binding signal is reported as 0.413 fold enrichment over input. In the case of B8, the binding signal is reported as 0.396 fold enrichment over input. For B9, the binding signal was 0.505 fold enrichment over input. B10 was tested, and the binding signal was 0.434 fold enrichment over input.

What follows are binders tested against AGO2 T357M (Homo sapiens, UniProt Q9UKV8 1-859, T357M;S387D;S824A;S828D;S831D;S834A) in the same assay as above. Settings: protein: recombinant; tags: His6 (N-terminal, pFastBac HTA).
Chain of AGO2 T357M (Q9UKV8 whole entry T357M/S387D/S824A/S828D/S831D/S834A): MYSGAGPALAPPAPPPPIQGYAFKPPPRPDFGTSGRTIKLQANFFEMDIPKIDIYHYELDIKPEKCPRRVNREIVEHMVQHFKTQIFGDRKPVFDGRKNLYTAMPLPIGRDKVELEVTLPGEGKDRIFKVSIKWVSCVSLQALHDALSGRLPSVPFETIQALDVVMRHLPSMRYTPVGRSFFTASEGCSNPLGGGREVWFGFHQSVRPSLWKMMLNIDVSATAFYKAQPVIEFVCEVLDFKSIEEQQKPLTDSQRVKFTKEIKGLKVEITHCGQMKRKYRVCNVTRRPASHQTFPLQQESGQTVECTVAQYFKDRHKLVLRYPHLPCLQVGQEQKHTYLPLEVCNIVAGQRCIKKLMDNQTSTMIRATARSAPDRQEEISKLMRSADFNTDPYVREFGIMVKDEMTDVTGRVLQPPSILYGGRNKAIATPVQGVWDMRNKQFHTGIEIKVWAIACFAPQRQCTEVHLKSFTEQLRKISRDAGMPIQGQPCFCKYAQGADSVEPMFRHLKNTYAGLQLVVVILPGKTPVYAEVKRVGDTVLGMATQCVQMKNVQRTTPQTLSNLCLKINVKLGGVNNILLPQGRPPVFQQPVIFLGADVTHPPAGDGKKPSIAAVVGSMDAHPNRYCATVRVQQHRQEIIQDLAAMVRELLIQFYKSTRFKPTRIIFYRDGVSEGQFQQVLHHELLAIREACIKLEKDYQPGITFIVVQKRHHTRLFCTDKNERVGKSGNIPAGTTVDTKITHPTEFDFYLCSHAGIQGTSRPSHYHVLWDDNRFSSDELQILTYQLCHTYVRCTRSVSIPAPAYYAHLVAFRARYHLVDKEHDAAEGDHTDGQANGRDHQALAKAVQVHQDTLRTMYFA
Procedure, shortened: as §1
In the case of B1, the binding signal is reported as 0.675 fold enrichment over input. In the case of B2, the binding signal is reported as 0.709 fold enrichment over input. For B3, the binding signal was 0.628 fold enrichment over input. With B4 the binding signal was 0.527 fold enrichment over input. B5 was tested, and the binding signal was 0.575 fold enrichment over input. With B6 the binding signal was 0.623 fold enrichment over input. For B7, the binding signal was 0.689 fold enrichment over input. B8 was tested, and the binding signal was 0.657 fold enrichment over input. B9 was tested, and the binding signal was 0.643 fold enrichment over input. For B10, the binding signal was 0.679 fold enrichment over input.

What follows are binders tested against AGO2 F182del (Homo sapiens, UniProt Q9UKV8 1-859, S387D;S824A;S828D;S831D;S834A;del182-182) in the same assay as above. Settings: protein: recombinant; tags: His6 (N-terminal, pFastBac HTA).
Chain of AGO2 F182del (Q9UKV8 other isoform, or with tags, fused parts or gaps S387D;S824A;S828D;S831D;S834A;del182-182): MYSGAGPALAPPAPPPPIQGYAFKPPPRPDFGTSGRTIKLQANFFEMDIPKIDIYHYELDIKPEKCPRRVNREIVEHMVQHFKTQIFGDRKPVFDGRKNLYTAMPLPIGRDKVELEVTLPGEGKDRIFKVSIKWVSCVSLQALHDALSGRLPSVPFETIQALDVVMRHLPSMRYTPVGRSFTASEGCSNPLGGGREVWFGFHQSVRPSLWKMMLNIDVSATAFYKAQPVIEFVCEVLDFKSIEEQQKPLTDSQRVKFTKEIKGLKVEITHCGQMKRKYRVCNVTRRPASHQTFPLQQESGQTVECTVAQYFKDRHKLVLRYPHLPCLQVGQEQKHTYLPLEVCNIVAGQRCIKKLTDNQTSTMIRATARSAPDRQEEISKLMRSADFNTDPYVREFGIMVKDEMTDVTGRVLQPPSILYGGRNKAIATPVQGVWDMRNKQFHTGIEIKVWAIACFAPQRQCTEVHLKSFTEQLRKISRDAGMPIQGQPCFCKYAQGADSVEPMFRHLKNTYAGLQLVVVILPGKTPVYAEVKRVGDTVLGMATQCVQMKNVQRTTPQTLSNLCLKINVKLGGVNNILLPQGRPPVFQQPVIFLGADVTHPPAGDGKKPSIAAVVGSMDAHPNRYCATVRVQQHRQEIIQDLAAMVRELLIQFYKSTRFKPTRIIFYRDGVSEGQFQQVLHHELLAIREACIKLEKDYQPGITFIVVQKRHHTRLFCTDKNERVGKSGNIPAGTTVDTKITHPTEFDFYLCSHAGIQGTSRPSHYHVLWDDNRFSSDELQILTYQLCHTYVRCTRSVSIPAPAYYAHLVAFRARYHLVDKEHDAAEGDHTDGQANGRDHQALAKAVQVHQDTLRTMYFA
Procedure, shortened: as §1
In the case of B1, the binding signal is reported as 2.79 fold enrichment over input. For B2, the binding signal was 4.77 fold enrichment over input. B3 was tested, and the binding signal was 1.11 fold enrichment over input. With B4 the binding signal was 1.55 fold enrichment over input. With B5 the binding signal was 1.82 fold enrichment over input. For B6, the binding signal was 0.822 fold enrichment over input. With B7 the binding signal was 1.38 fold enrichment over input. With B8 the binding signal was 1.42 fold enrichment over input. For B9, the binding signal was 2.01 fold enrichment over input. For B10, the binding signal was 1.83 fold enrichment over input.
